The campaign covered roughly 5,500 compounds. About 2,000 (36%) were called active. About 18% were inconclusive and are not listed. Rule as the data show it: active = normalized growth mostly below about 0.91 (no sharp cut-off); inconclusive = no clear call, values can overlap the other calls; inactive = mostly above about 0.92. This is one part of the list.
Test: chemical genetic growth profiling, strain panel (AID 1159580);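 also: tested at 20 µM; growth read once vehicle control cultures reached saturation at 30 °C; 1 = growth at the plate median or of vehicle wells; lower values mean less growth of the strain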
Conditions: S. cerevisiae deletion strains, growth OD

Measured: normalized growth

NC(=O)C1=C(O)C(=O)N(C2CCCCC2)C1
inactive: locus YAL013W, strain DEP1, active compounds read low 0.992 | locus YBR229C, strain ROT2, active compounds read low 1.01 | locus YDL101C, strain DUN1, active compounds read low 1.02 | locus YDR150W, strain NUM1, active compounds read low 1.03 | locus YEL061C, strain CIN8, active compounds read low 0.995 | locus YGR078C, strain PAC10, active compounds read low 1 | locus YHR030C, strain SLT2, active compounds read low 1.05 | locus YHR087W, strain rtc3, active compounds read low 0.99 | locus YJR043C, strain POL32, active compounds read low 1.02 | locus YJR075W, strain HOC1, active compounds read low 1.01 | locus YKL190W, strain CNB1, active compounds read low 1.01 | locus YLR039C, strain RIC1, active compounds read low 1.02 | locus YLR058C, strain SHM2 (second series), active compounds read low 1.01 | locus YLR085C, strain ARP6, active compounds read low 1.03 | locus YLR262C, strain YPT6, active compounds read low 1 | locus YML094W, strain GIM5, active compounds read low 1 | locus YMR219W, strain ESC1, active compounds read low 1.01 | locus YMR263W, strain SAP30, active compounds read low 1 | locus YNL153C, strain GIM3, active compounds read low 1.01 | locus YNL298W, strain CLA4 (second series), active compounds read low 1.02 | locus YNL322C, strain KRE1, active compounds read low 0.998 | locus YNR030W, strain Alg12, active compounds read low 1.03 | locus YPL055C, strain LGE1, active compounds read low 0.999 | locus YPL241C, strain CIN2, active compounds read low 0.974 | locus YPR135W, strain CTF4, active compounds read low 1.06
